# Measured values published in the supplement of paper PMC3334620.
# The full ranking holds about 33,000 sequences; the median of “E-score (-0.5 to 0.5)” is about -0.0034, and the highest 2% start at about 0.25. Shown is part of a subset that was picked to be rich in the highest values.
# Molecular target: T1, Yap3 (UniProt P38749)
# T1 sequence: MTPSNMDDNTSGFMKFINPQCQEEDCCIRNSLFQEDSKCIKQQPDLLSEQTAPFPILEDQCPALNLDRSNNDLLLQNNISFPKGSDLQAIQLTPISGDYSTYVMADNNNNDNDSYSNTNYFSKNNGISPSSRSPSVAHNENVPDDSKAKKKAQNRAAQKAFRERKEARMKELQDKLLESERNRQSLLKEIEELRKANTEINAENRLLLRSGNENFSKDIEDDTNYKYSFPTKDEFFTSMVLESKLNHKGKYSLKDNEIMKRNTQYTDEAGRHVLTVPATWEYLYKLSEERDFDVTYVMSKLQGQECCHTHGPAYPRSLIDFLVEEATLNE
# Assay: PBM E-score (8-mer binding enrichment) (E-score (-0.5 to 0.5)); higher = stronger / more preferred TF binding
# Conditions: protein concentration: 100 nM; construct: GST-full length
# How it was run: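 Using PURExpress in vitro transcription/translation, GST-tagged yeast transcription factors were made in full-length or DNA-binding-domain form. These were applied at about 100-200 nM to double-stranded universal all-10-mer Agilent arrays, and bound protein was detected with fluorescent anti-GST. Scans were normalised with masliner before the Universal PBM Analysis Suite assigned E-scores to ungapped eight-base words pooled with their reverse complements.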
row,Sequence,PBM E-score
1,GAACCAAA,-0.0377
2,CCTACACG,-0.251
3,TAACACTA,0.245
4,CTTATTCA,0.106
5,ATATACAA,0.322
6,ATTTATTG,0.0964
7,GAGTCTAA,0.00387
8,CCCAGTTC,-0.0993
9,AGTTTCGG,0.0851
10,ATGGTTAA,0.0266
11,CCTAATAC,0.122
12,ATTTAATG,0.282
13,CGTAATGA,0.241
14,CGCTGGTC,-0.307
15,AAATGATT,0.19
16,GAACAAAC,0.227
17,AATCGCTA,-0.00025
18,AGCGAGAA,-0.0207
19,ATGACTAA,0.431
20,AGAACAAG,0.205
21,CTTGAAAA,0.161
22,AAGATACT,-0.0357
23,AAACCCGA,0.261
24,CAGGGTCC,-0.29
25,ACATGTAG,0.302

row,Sequence,PBM E-score
1,ATTTTCGG,0.109
2,ATTTAGTA,0.289
3,AGATAGCA,0.0137
4,TCGATGCA,-0.0467
5,AACAGACG,-0.0301
6,AGAGAATA,0.208
7,CAATTTCA,0.0657
8,AGACCATA,0.156
9,AACAACAA,0.259
10,AATGCAGT,0.0696
11,GAAAGATC,-0.0498
12,ATTTAACG,0.204
13,CGAAGGTA,0.00763
14,GCGCCCAC,-0.0948
15,GCATATGA,0.214
16,CATGAGTA,0.0202
17,GAATAGAA,0.125
18,AAGAACAA,0.267
19,ACGAAGAT,0.0321
20,AGTAAAAA,0.208
21,ATATTAGA,0.175
22,GTTCGTAA,0.192
23,AAACGGAC,-0.155
24,CAATTATA,0.167
25,GAGGACGC,-0.1

row,Sequence,PBM E-score
1,ACTAATAA,0.303
2,CAGGAAGC,0.00172
3,CTTGTTTA,0.0644
4,AATGCTCT,-0.0877
5,ATAAAATG,0.276
6,GAAAACGA,0.00196
7,AGATTAAT,0.194
8,CCTCGTAG,-0.00114
9,ACCCTATA,-0.084
10,TAATGGAA,0.256
11,ACGGTAGA,-0.0586
12,AAACGGAA,0.263
13,TATAGTAA,0.27
14,GACAAAAC,0.179
15,CTTCGTAA,0.141
16,AACATAAT,0.334
17,GCTGTAAC,0.0596
18,CAAAAATA,0.332
19,CTTAATCA,0.166
20,AGCCGTGC,-0.233
21,ACGCGGGG,-0.0549
22,CGCGATTA,0.27
23,TAATAATA,0.373
24,ATGTGCAA,0.059
25,CAATCGGC,-0.0271

row,Sequence,PBM E-score
1,ACTACTAA,0.0558
2,ACTAAATC,0.198
3,ATTTAATC,0.212
4,CAATATAG,0.218
5,TATCATGA,0.0822
6,ATTTAGCC,0.0798
7,GCCTGCCC,-0.297
8,GCGTCCCA,-0.121
9,ATATAATA,0.299
10,AATTTCAG,0.0354
11,AATATGTC,0.111
12,ACTACCTG,0.0736
13,ACACATGT,0.0237
14,ATCTAGAT,-0.0211
15,AAGGTGCG,-0.131
16,AGACAATA,0.339
17,ACTACACG,0.0255
18,ATGGGTAG,-0.0623
19,CTACGCGC,-0.0286
20,CCAACATC,-0.011
21,ATAATTTC,0.17
22,AAGGCCCC,-0.285
23,ACCAGGAG,-0.207
24,ACGCTCAC,-0.0296
25,CTGTATTC,0.128

row,Sequence,PBM E-score
1,ACCTTCAG,-0.0617
2,CTTCATTA,0.242
3,AAATTCGT,0.312
4,GTCCGTTA,0.107
5,ATAAACAC,0.1
6,ATAAATAC,0.325
7,AAACATAA,0.202
8,GCTCCAGC,-0.037
9,CATAATCC,0.0889
10,TCATATAA,0.203
11,ATTACTGA,0.154
12,GAATTCCA,0.195
13,ACAATACA,0.0763
14,GCGTATTA,0.148
15,GCAACCCA,-0.11
16,CCAACAGC,0.0293
17,CAACGGTG,-0.243
18,GGTTATTA,0.158
19,CATGAACC,0.0622
20,ATATCAGG,-0.0437
21,ACCAATTA,0.274
22,TCATATGA,0.317
23,GAATAATA,0.292
24,TAAAAAAA,0.0893
25,CATATTGA,0.0743

row,Sequence,PBM E-score
1,GTGAGTAA,0.154
2,ATCTAAGG,0.0735
3,ACAAATAA,0.225
4,CTGTAACA,-0.0647
5,CTTACTTA,0.113
6,ATACGTCA,0.0839
7,GTGACTGA,0.167
8,AAAATCCA,0.28
9,CCATATGA,0.00159
10,ATGACAAG,-0.0324
11,GTTACTAA,0.339
12,CTATTACC,-0.0641
13,CAAATGGA,-0.0854
14,ATTATAAA,0.231
15,ACGCTGAA,-0.00885
16,AAAGTGTC,-0.0685
17,ACTAAATA,0.29
18,ATTATAAG,0.0886
19,ACAAAAAA,0.234
20,TATTACAA,0.209
21,AAACACTC,0.0568
22,ATAAGAAA,0.207
23,GGCCCACA,-0.119
24,ATATTTAA,0.339
25,CCGAGAGG,-0.18

row,Sequence,PBM E-score
1,ACCACTCG,0.0759
2,AACCAGGC,-0.00725
3,CCGCGCGG,0.293
4,AGATTATG,0.129
5,GAGGTCTA,-0.165
6,CTTACGTC,0.0927
7,ACAGCAAG,0.247
8,AGCATTCG,-0.106
9,CGGTATAA,0.18
10,CCTGACAG,-0.0186
11,CTCGACGC,0.0226
12,ATACCAAC,0.202
13,GGATAATA,0.0461
14,AATATCTG,0.084
15,TAAGACAA,0.187
16,AATGTGAA,0.255
17,TGACGTCA,0.331
18,TCTATTCA,0.222
19,ACTCTAAG,-0.0616
20,AGAGCCCA,-0.112
21,CATATTAG,0.184
22,GTTATTTA,0.165
23,AAGATAAG,0.0204
